Columns and labels:
Type in all cases: functional
[1] = molecular target: Solute carrier family 2, facilitated glucose transporter member 1 (Homo sapiens) (UniProt P11166); experiment: ST_JUDE_LEISH: Cytotoxicity at 2uM final concentration against transgenic Leishmania Mexicana promastigotes LmGLUT1 that are glucose transport deficient and complemented with the human glucose transporter GLUT1. Activity is measured by DNA content using SYBR green in vitro
[2] = molecular target: Hexose transporter 1 (Plasmodium falciparum) (UniProt O97467); experiment: ST_JUDE_LEISH: Cytotoxicity at 2uM final concentration against transgenic Leishmania Mexicana promastigotes LmPfHT that are glucose transport deficient and complemented with the Plasmodium falciparum hexose transporter. Activity is measured by DNA content using SYBR green in vitro
[3] = molecular target: Glucose transporter (Leishmania mexicana) (UniProt O61059); experiment: ST_JUDE_LEISH: Cytotoxicity at 2uM final concentration against transgenic Leishmania Mexicana promastigotes LmGT2 that are glucose transport deficient and complemented with the L. Mexicana glucose transporter 2. Activity is measured by DNA content using SYBR green in vitro

Sequence of Solute carrier family 2, facilitated glucose transporter member 1 (Homo sapiens) (P11166 whole entry): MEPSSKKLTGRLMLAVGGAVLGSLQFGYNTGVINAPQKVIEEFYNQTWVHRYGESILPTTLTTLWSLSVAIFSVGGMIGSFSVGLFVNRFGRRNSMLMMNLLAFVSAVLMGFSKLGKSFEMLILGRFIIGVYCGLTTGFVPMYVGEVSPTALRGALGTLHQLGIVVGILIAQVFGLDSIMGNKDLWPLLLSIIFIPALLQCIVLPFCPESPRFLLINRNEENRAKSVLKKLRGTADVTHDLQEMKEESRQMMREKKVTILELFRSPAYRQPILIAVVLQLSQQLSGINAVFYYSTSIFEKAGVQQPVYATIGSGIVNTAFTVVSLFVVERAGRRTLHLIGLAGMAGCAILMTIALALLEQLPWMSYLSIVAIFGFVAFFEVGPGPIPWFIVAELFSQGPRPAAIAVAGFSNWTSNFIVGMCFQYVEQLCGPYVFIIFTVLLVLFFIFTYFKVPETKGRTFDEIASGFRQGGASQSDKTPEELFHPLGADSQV

Structure (SMILES) | inhibition [1] [%] | inhibition [2] [%] | inhibition [3] [%]
COc1ccc2nccc(N3CCC(SCCNCc4ccc5c(n4)NC(=O)CO5)C3)c2n1 (stereo unspecified) | 0.4 | 2.93 | 2.08
NC1CCN(CCc2ccc(NS(=O)(=O)c3ccc(-c4ccccc4)cc3)cc2)CC1 | 0.64 | -0.24 | 0.08
COc1cc(C2CCN(CCCCNC(=O)c3ccc(NC(=O)c4cc(C(F)(F)F)cc(C(F)(F)F)c4)cc3)CC2)ccc1OC(C)C | 1.12 | 0.93 | 1.71
Clc1ccc(CNc2nc(NCCc3c[nH]cn3)nc(NC3CCCCC3)n2)cc1 | 0.15 | -1.21 | -0.72
CCc1ccc(CN2CCCCC(NC(=O)c3cc(-c4ccccc4F)cs3)C2)cc1 (stereo unspecified) | -2.71 | -0.89 | 1.12
O=C(Cc1ccccc1)NC(CCN1CCC(NC(=O)c2ccc(Cl)cc2)CC1)c1ccc(Cl)c(Cl)c1 (stereo unspecified) | 2.22 | 0.27 | 1.02
O=C(Nc1cccc2ccccc12)N1CCC(NS(=O)(=O)c2cccc(C(F)(F)F)c2)CC1 | 0.57 | 0.62 | 0.91
CN(c1ccccc1)S(=O)(=O)c1cccc(NC(=O)c2ccc(-n3ccnc3)c([N+](=O)[O-])c2)c1 | 2.91 | 3.61 | 0.73
Cc1ccc(N2C(N)=NC(N)=NC2(C)C)cc1Cl | 11.4 | 8.8 | 8.05
O=C(/C=C/c1ccc(Cl)c(Cl)c1)NCCCCCN1CCCN(C(=O)Nc2ccc(F)c(F)c2)CC1 | 2.67 | 2.88 | 6.1
Cc1cc(-c2ccc(NC(=O)N3CCc4cc(Cl)c(N5CCN(C)CC5)cc43)cc2)ccc1C#N | 78.1 | 77.2 | 81.7
CN1CC[C@@H](Oc2cc(CNC(=O)c3ccc(-c4ccc(Cl)cc4)s3)ccc2C(F)(F)F)C1 | -1.97 | -1.98 | -1.59
